Experimental data as given in ChEMBL document CHEMBL4513216, “Probing the Open Global Health Chemical Diversity Library for Multistage-Active Starting Points for Next-Generation Antimalarials” (ACS Infect Dis, 2020).
Screen size: about 69,000 compounds; about 8,600 (12%) showed an effect of 50% or more. The entries come from a sample that favours strong results as a whole.

System: Plasmodium berghei
Assay: Screen against P. berghei liver stage (PbLuc), transformed with Luciferase, at 10uM
Assay type: functional, HepG2
Settings: tested at 10 uM

| SMILES | INHIBITION [%] |
| --- | --- |
| COCC(=O)N1CCCC1c1nccnc1Nc1nc(C)cs1 (stereo not given) | 39.7 |
| COc1ccc(OC)c(CN(C)c2ncc(S(N)(=O)=O)s2)c1 | -54.4 |
| Cc1ccc2nc(C(=O)N3CCC(CCn4cccn4)CC3)cn2c1 | -14.1 |
| COc1ccc(C2(NC(=O)c3ccc(=O)n(C)n3)CCCC2)cc1 | 17.7 |
| COc1nn(C)c2c1CCCN(C(=O)c1cnccn1)C2 | 18.6 |
| CC(C)C(=O)N1CCN(CCOc2cccc(C#N)c2)CC1 | 39.2 |
| FC(F)(F)C1CCc2nnc(CNCc3ccsc3)n2C1 (stereo not given) | 37 |
| O=C(NCc1nncn1C1CCCCC1)C1COc2ccccc2O1 (stereo not given) | 35.4 |
| CCn1nc(C)c(NC(=O)CN(C)C(C)c2ccon2)c1C (stereo not given) | -22.1 |
| Cc1nc(N2CCCCC2)ncc1-c1cc(=O)[nH]c(N2CCCC2)n1 | 68.1 |
| c1cnc(N2CCC3(CCCN(Cc4ccncc4)C3)CC2)nc1 | 82.3 |
| COc1ccc(C(=O)N(Cc2cnn(C)c2)C(C)C)cc1OC(F)F | 33.3 |
| Cc1cc(C(=O)N2CCCC3(COCCN(c4ncccn4)C3)C2)[nH]n1 (stereo not given) | 33.4 |
| COc1cc(C(=O)N2CCC3(CC2)Nc2ccccc2NC3=O)ccn1 | 52.1 |
| CNC(=O)c1cn2cc(-c3cccc(Cl)c3)n(CC3CC3)c(=O)c2n1 | 55.4 |
| Cc1c(NC(=O)CN2CCN(C3CCCC3)C(=O)C2)cnn1C | 7.85 |
| c1cnc(N2CCOC3(CCCN(c4cnccn4)C3)C2)nc1 (stereo not given) | -13.7 |
| CN(Cc1cccnc1)C(CO)c1cccc(Br)c1 (stereo not given) | 85.2 |
| Cc1cc(N2CCC(N(C)C(=O)c3ccc(C#N)cc3)CC2)nc(C)n1 | 81.1 |
| O=C(CCS(=O)(=O)c1ccccc1)N1CCCC(n2cccn2)C1 (stereo not given) | 34.5 |
| COc1ccc(F)cc1CN1CCC(O)(CN2CCCCC2)C1 (stereo not given) | 16.1 |
| COc1ccc(F)c(-c2ncccc2C(=O)N2C[C@@H]3CC[C@H]2C3)c1 | 39 |
| Cc1ccc(C(=O)N(C)CCCc2cnn(C)c2)cc1N1CCNC1=O | 58.8 |
| COCCN1CC[C@@H]2OC(COCC(=O)N3CCCC3)CC[C@@H]21 (stereo not given in full) | -36 |
| CCO[C@@H]1CC[C@H]2[C@H]1OCCN2Cc1ccc(F)cc1 | 8.52 |
| CCCOc1cc(C)ccc1NC(=O)NCCNC(C)=O | 1.06 |
| Cc1c(NC(=O)NC(C)CCO)cccc1OC1CCCC1 (stereo not given) | -16.9 |

| SMILES | INHIBITION [%] |
| --- | --- |
| Cn1ccnc1C(NCc1ccc(Br)cc1)c1ccccc1 (stereo not given) | -32.9 |
| COc1cccc2c1OCC(NCc1cnn(-c3ccccc3)c1)C2 (stereo not given) | 62.8 |
| CN1C(=O)C2(CCN(c3ncccc3C(=O)O)CC2)c2ccccc21 | -20.6 |
| O=C1CCC[C@]2(CN(S(=O)(=O)N3CCOCC3)C[C@H]2c2cccnc2)N1 | 41.5 |
| Cc1ncn(CCNC(=O)Nc2ccccc2)c(=O)c1C | -10.6 |
| CN1C(=O)COc2ccc(NC(=O)CCc3nc4cccnc4[nH]3)cc21 | 39.7 |
| Cn1cc(C(=O)N2CCN(Cc3ccsc3)CC2)cn1 | -2.825 |
| CC(C)[C@@H]1CN(C(=O)CN(C)Cc2ccccc2)C[C@H]1C(=O)O | 47.9 |
| O=C(COc1coc(CN2CCCCC2)cc1=O)c1ccc(Cl)cc1 | 38.3 |
| Cc1noc(C)c1CNCC1COCc2c(-c3ccoc3)nnn2C1 (stereo not given) | -16.9 |
| Cc1ccccc1N1CCCN(C(=O)CC2CN(C(C)C)CCO2)CC1 (stereo not given) | 60.3 |
| Cc1noc(C)c1CN1C[C@@H]2CC(F)(F)C[C@@H]2C1 | 87.2 |
| OC1(CN2CCC(Oc3cccc(C(F)(F)F)c3)CC2)CCNC1 (stereo not given) | 87.7 |
| Cc1nc(C(C)C)sc1C(C)N(C)C(=O)c1ccc(=O)n(C)n1 (stereo not given) | -19.7 |
| CC(O)Cc1cn(CC2CCN(c3nccc4occc34)CC2)nn1 (stereo not given) | 11.8 |
| CCc1noc(CNCC2CCCN2c2cccnn2)n1 (stereo not given) | 19.5 |
| COc1cc(N(C)Cc2cc(C(C)(C)C)n[nH]2)ncn1 | -45 |
| COc1ccccc1Oc1ncccc1CNC(=O)C(C)N1CCCC1 (stereo not given) | 21.7 |
| C[C@H]1C[C@H]2CN(S(=O)(=O)c3ccc(F)cc3)CC[C@H]2O1 | -7.28 |
| CN(C)CCCN(Cc1ccco1)Cc1ccnn1C1CCCCO1 (stereo not given) | -0.232 |
| COc1ccc(-c2cc(C3(O)CCN(C)CC3)on2)cc1 | 19.3 |
| Cc1cc(CN(C)C(=O)c2ccc(Cl)c(N3CCCC3=O)c2)no1 | -11.4 |
| CSc1ccccc1CN1C[C@H]2C(=O)N(CC3CC3)C[C@@]2(C(=O)O)C1 | -26.9 |
| CC(C)n1nc2c(cc1=O)CN(CC(=O)N(C)c1nccs1)CC2 | 17.1 |
| CCCc1nc(Nc2cccc(C(N)=O)c2)c2c(n1)c(C)nn2CC | -28.15 |
| CNC(=O)C1CN(C(C)C)CCN1c1nc(C)cc(C)n1 (stereo not given) | 3.48 |
| Cc1nn(C)cc1CN1CCc2nc(-c3cccnc3)nc(O)c2C1 | 38.8 |

| SMILES | INHIBITION [%] |
| --- | --- |
| Cn1nc(C(=O)N2CCOCC2)c2c1CN(CC1CC1)C2 | 48.4 |
| O=C(NCCOc1ccc2c(c1)OCO2)C1CC(=O)N(C2CC2)C1 (stereo not given) | 31.9 |
| CCn1c(C)cc(C(=O)N2CCc3nnc(N)cc3C2)c1C | 68.8 |
| CC(C)CN1C(=O)C2(CCN(Cc3ccc(F)cc3)C2)c2ccccc21 (stereo not given) | 38.2 |
| CC(=O)c1c(C)nn(CC(=O)N2CCCC2c2ccc(C(N)=O)s2)c1C (stereo not given) | 65.7 |
| Cc1ccc2c(c1)C1(CCN(C(=O)C3CC3)CC1)CC2N1CCOCC1 (stereo not given) | 10.7 |
| COc1cc(C)c(CN2CCC3(CC2)[C@H](O)C[C@@H]3OCCN)cc1C | 23.3 |
| CS(=O)(=O)N1CC2(CCN(Cc3ccccn3)C2)Cc2ccccc21 (stereo not given) | 14.3 |
| CNC(=O)[C@H]1C[C@@H]2CN(C(=O)c3ccsc3)C[C@@H]2N1S(C)(=O)=O | 32.2 |
| COc1ccc(CC(=O)N2CC(=O)NCC(C)(C)C2)cc1 | 60.1 |
| COc1ccc(C)cc1NS(=O)(=O)c1ccc(CCNC(C)=O)s1 | -1.04 |
| CS(=O)(=O)N1CCN(Cc2ccc(F)cc2Br)CC1 | 35.4 |
| Cc1cc(C(=O)N2C[C@@H]3CC[C@H]2CN(Cc2ccccn2)C3)nc(N)n1 | 4.59 |
| COc1ccc(C)cc1NC(=O)c1coc(C)n1 | 60.9 |
| CC(C)N1c2sc(-c3ccsc3)nc2CC1C(=O)NC1CCCC1 (stereo not given) | 47.5 |
| Cc1ccc(NC(=O)N2CCOC(C(N)=O)C2)cc1C(F)(F)F (stereo not given) | -14.3 |
| O=C(c1cc(C2CCCCC2)no1)N1C[C@H]2CC(O)C[C@H]2C1 (stereo not given in full) | -15.1 |
| Cn1cnc2c1CCN(CCCS(=O)(=O)c1ccccc1)C2 | -1.14 |
| CN(C)S(=O)(=O)N1CC[C@]2(O)CCN(CCc3cccc(F)c3)C[C@@H]2C1 | 3.96 |
| Cc1csc(CN2C[C@@H]3COC[C@]3(COCC(=O)N(C)C)C2)n1 | -2.35 |
| CN(CC(=O)NC1(C)CCS(=O)(=O)C1)Cc1ccc(F)c(F)c1 (stereo not given) | 27.6 |
| O=C([C@H]1CCCO1)N1CC[C@H](O)[C@@H]1Cc1ccncc1 | 33.2 |
| Cc1csc(N2CCN(C(=O)Cc3ccc(C)s3)CC2)n1 | -23.8 |
| COc1cccc2c1OCC(NC(=O)NCc1cccs1)C2 (stereo not given) | 20.5 |
| OCC1CCCN1c1cc(NCc2ccccn2)ncn1 (stereo not given) | -41.6 |
| Cc1ccc(C(=O)N2CCO[C@H]3[C@H](OCCN(C)C)CC[C@@H]32)cn1 | -9.26 |
| Cc1cc(C)cc(CN2CCC3(CC2)CC(Nc2ncccn2)CO3)c1 (stereo not given) | 50.7 |

| SMILES | INHIBITION [%] |
| --- | --- |
| COCCN1C(=O)CC[C@@H]2[C@@H]1CCN2S(=O)(=O)C1CC1 | 43.9 |
| CN(c1cccnn1)[C@@H]1CC[C@@H]2CN(Cc3cccc(C(=O)O)c3)C[C@@H]21 | 30.6 |
| CC(C)CN1CC(O)CN(C(=O)c2cccc(C(F)(F)F)c2)CC1=O (stereo not given) | 45.7 |
| Cc1ncsc1-c1nnc(C2CCN(Cc3ccccc3)CC2)o1 | 27.8 |
| COC(=O)[C@@H](NC(=O)c1snnc1-c1ccc(OC)cc1)C(C)C | 24.7 |
| O=C(NC1CCN(CC2CC2)C1)c1ccc(C(=O)c2cc[nH]c2)cc1 (stereo not given) | 10.6 |
| O=C1CSC(c2ccc(O)c(Cl)c2)c2c(n(C3CCOCC3)[nH]c2=O)N1 (stereo not given) | 15 |
| CN1C(=O)C2(CCN(C(=O)c3ccccc3)CC2)c2cccc(F)c21 | 43.8 |
| CO[C@H]1CCN(C(=O)c2cc(C)on2)[C@H]1Cc1ccncc1 | -15.9 |
| CCN(CC)C(=O)CN(C)Cc1nc2c(cnn2C)c(=O)[nH]1 | 37.2 |
| O=S(=O)(c1cc(F)ccc1N1CC(n2cccn2)C1)C(F)(F)F | 26.8 |
| COc1cccc(-n2nc(C(C)=O)c(C(C)=O)c2C)c1 | -17 |
| CC(C)N(Cc1cccnc1)C(=O)CSc1ccc(C#N)cc1 | 2.82 |
| CCOc1ccccc1N(C)Cc1nccn1C | 52.6 |
| Cc1cc(-c2nc(-c3c(C)ncc4c3CCNC4)no2)nc(C)n1 | 33.7 |
| Cc1cc(C)c(CNc2cnc3ccccc3n2)c(=O)[nH]1 | -1.35 |
| COc1nn(C)c2c1CCCN(C(=O)c1cscn1)C2 | 51.2 |
| CN(C)CCN1C2(CCN(Cc3nccs3)C2)c2ccccc2S1(=O)=O (stereo not given) | 80 |
| CN1CCN(Cc2cccnc2)C2(CCN(Cc3ccoc3)C2)C1=O (stereo not given) | -24.9 |
| Cc1ccc(S(=O)(=O)N2CSCC2C(=O)NCC(F)(F)F)cc1C (stereo not given) | -27.9 |
| NC(=O)Cn1cnc2nc3n(c2c1=O)CCC3 | -17 |
| Cc1ccc(NC(=O)N2CCC3(CCC(C(=O)N(C)C)O3)CC2)cc1 (stereo not given) | 46.6 |
| CC(CN1CCC2(CC1)N=C(N(C)C)NC2=O)c1ccccc1 (stereo not given) | 0.825 |
| CCS(=O)(=O)NC[C@]12COC[C@H]1CN(Cc1sccc1C)C2 | 28.7 |
